Compound activity as filed in PubChem.
SARS 3CLpro inh: SARS-CoV 3CLpro protease inhibitors, primary screen, biochemical, quenched FRET. recombinant SARS-CoV 3CLpro, quenched FRET peptide cleavage. 290,000 tested, 0.14% active. inhibition, % at 6 µM. AID 1706, 2009; in the data active means inhibition above about 12%
FBA Mtb inh: Mtb FBA enzyme inhibitors, primary screen, biochemical, fluorescence, strain H37Rv. 360,000 tested, 2.3% active. purified M. tuberculosis FBA, fluorescence read-out. Fructose-bisphosphate aldolase (Mycobacterium tuberculosis (strain ATCC 25618 / H37Rv)), …. inhibition, % at 1 µM; in the data active means inhibition above about 27%;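 further: 0% = vehicle and 100% = reference inhibitor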
FadD28 binding: inhibitors of FadD28 bisubstrate probe binding, primary screen, biochemical, fluorescence polarization, single point. inhibition, % at 12.5 µM. 360,000 tested, 0.22% active. AID 588549, 2011; in the data active means inhibition above about 8.5%, passing the limit was not always enough
BioA inh-1: M. tuberculosis BioA enzyme inhibitors, primary screen, biochemical, plate reader, single point, HTS. 360,000 tested, 0.096% active. purified M. tuberculosis BioA enzyme. 7,8-diaminopelargonic acid synthase BioA (Mycobacterium tuberculosis). inhibition, % at 9.99 µM; in the data active means inhibition above about 40%
GDH-TPI counter: GDH-TPI coupling enzyme inhibitors, primary screen, artefact control for M. tuberculosis FBA inhibitor project, biochemical, absorbance, full deck; GDH-TPI coupled enzyme counterscreen, NADH absorbance; inhibition, % at 4.8 µM; 360,000 tested, 1.2% active; AID 588335, 2011; in the data active means inhibition above about 30%;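 further: 0% = DMSO wells and 100% = wells lacking the enzyme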
BioA inh-2: Mtb BioA enzyme inhibitors, dose response, biochemical, plate reader, cherry-pick samples, set 03; shares compounds with BioA inh-1; purified BioA enzyme; max activity, %; 310 tested, under 10 active; AID 651679, 2012;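 further: top concentration of the dilution series was 10 µM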
Target sequence (P9WQ81 whole entry, looked up): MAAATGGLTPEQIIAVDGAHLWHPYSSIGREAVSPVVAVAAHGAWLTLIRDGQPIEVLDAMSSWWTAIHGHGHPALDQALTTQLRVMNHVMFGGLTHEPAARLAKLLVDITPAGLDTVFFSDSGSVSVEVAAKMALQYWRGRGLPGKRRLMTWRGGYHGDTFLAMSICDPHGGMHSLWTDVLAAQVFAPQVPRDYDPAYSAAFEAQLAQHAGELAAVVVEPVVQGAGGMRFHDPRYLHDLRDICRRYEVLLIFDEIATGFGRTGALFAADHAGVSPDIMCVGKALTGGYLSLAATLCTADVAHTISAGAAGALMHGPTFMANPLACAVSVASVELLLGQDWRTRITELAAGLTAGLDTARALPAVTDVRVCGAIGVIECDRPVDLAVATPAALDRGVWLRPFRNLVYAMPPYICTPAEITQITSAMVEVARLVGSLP
HepG2 tox 2: cytotoxicity in HepG2 cells, dose response, cytotoxicity control, cell-based, plate reader, cherry-pick, two tests | shares compounds with BioA inh-1 | max activity, % | 310 tested, under 10 active
NIH3T3 tox 5: cytotoxicity in NIH3T3 fibroblasts, dose response, cytotoxicity control, cell-based, plate reader, cherry-pick, two tests; shares compounds with BioA inh-1; activity change, negative = cytotoxicity, % at 26 µM; 310 tested, under 10 active
* marks the source's active call; other numbers are inactive results; [ ] = dose if it differs, or a comment. Sampled rows, rich in hits. Any-hit rate of the full collection: about 3.1%. Unless noted, how the calls were made is not given here.

Screening CCC(=O)N1C[C@@H](C)[C@H](OC)CN(C)C(=O)c2cc(NC(=O)COC)ccc2OC[C@H]1C returned BioA inh-1 1.
COc1ccc(CCNC(=O)c2cnc3n(c2=O)CCS3)cc1OC was read as SARS 3CLpro inh 1, FBA Mtb inh 0, FadD28 binding -1, BioA inh-1 48*, GDH-TPI counter 4, BioA inh-2 -3, HepG2 tox 2 16 and NIH3T3 tox 5 3.
For COc1ccc(NC(=O)c2ccc(-n3cncn3)c([N+](=O)[O-])c2)cc1OC the results were FBA Mtb inh 1, FadD28 binding -1, BioA inh-1 66*, GDH-TPI counter 7, BioA inh-2 -3, HepG2 tox 2 6 and NIH3T3 tox 5 -2.
Clc1ccc(CSc2nnc(-c3cccnc3)o2)cc1 was read as SARS 3CLpro inh 5, FBA Mtb inh -1, FadD28 binding -2, BioA inh-1 65*, GDH-TPI counter 4, BioA inh-2 -9, HepG2 tox 2 -12 and NIH3T3 tox 5 -3.
`Cc1ccc(NC(=O)CSc2nc(=O)n(CCCN3CCOCC3)c3c2CCCC3)cc1F` gave FBA Mtb inh 0, FadD28 binding 1, BioA inh-1 47*, GDH-TPI counter 7, BioA inh-2 2, HepG2 tox 2 9 and NIH3T3 tox 5 7.
For CCC(=O)N(C)C[C@@H]1Oc2ncc(-c3ccc(C#N)cc3)cc2C(=O)N([C@@H](C)CO)C[C@@H]1C the results were BioA inh-1 -4.
For CCCCCNC(=O)c1ccc2c(c1)ncn2-c1ccc(OC)cc1 the results were SARS 3CLpro inh -5, FBA Mtb inh 0, BioA inh-1 0 and GDH-TPI counter 14.
O=C(N[C@@H]1CC[C@@H](CC(=O)N2CCc3ccccc3C2)O[C@@H]1CO)C1CC1 was read as BioA inh-1 -3.
COc1ccc(-c2nc3cnccn3c2Nc2ccc3c(c2)OCO3)cc1 was read as SARS 3CLpro inh 3, FBA Mtb inh 0, FadD28 binding -3, BioA inh-1 54*, GDH-TPI counter 18, BioA inh-2 -3, HepG2 tox 2 4 and NIH3T3 tox 5 -12.
Screening COc1cc(-c2n[nH]c(=S)n2-c2cccc(C(F)(F)F)c2)cc(OC)c1OC returned SARS 3CLpro inh 3, FBA Mtb inh -1, FadD28 binding -1, BioA inh-1 43*, GDH-TPI counter 6, BioA inh-2 -6, HepG2 tox 2 -9 and NIH3T3 tox 5 -6.
Screening C[C@@H]1CCCCO[C@@H](CN(C)Cc2ccc(Cl)c(Cl)c2)[C@H](C)CN([C@@H](C)CO)C(=O)c2cc(NS(=O)(=O)c3ccc(Cl)cc3)ccc2O1 returned BioA inh-1 -3.
Cc1cccc(C2c3[nH]c4ccccc4c3CCN2C(=O)CN2CCOC2=O)n1 (configuration not stated) was read as SARS 3CLpro inh 4, FBA Mtb inh 0, FadD28 binding 0, BioA inh-1 52*, GDH-TPI counter 1, BioA inh-2 -3, HepG2 tox 2 -11 and NIH3T3 tox 5 3.
`COCCNC(=O)C[C@@H]1CC[C@@H]2[C@@H](COc3ccc(NC(=O)Nc4cccc(F)c4)cc3C(=O)N2C)O1` gave BioA inh-1 40*, BioA inh-2 8, HepG2 tox 2 inactive and NIH3T3 tox 5 2[23.5 µM].
Cc1cccn2c(=O)c3cc(C#N)c(=N)n(Cc4ccncc4)c3nc12 was read as SARS 3CLpro inh 0.
O=C(CSc1nc2cc(C(=O)O)ccc2c(=O)n1-c1ccc(F)cc1)Nc1ccc(F)c(F)c1F was read as SARS 3CLpro inh 4, FBA Mtb inh 5, FadD28 binding -1, BioA inh-1 81*, GDH-TPI counter 5, BioA inh-2 -9, HepG2 tox 2 -8 and NIH3T3 tox 5 -12.
`CC(C)CC#Cc1ccc2c(c1)O[C@H](CN(C)CC1CCOCC1)[C@H](C)CN([C@H](C)CO)S2(=O)=O` gave BioA inh-1 0.
Screening O=C(Cc1ccc([N+](=O)[O-])cc1)Nc1ccc2c(c1)C(=O)NC2=O returned SARS 3CLpro inh 3, FBA Mtb inh 12, FadD28 binding 0 and GDH-TPI counter 8.
For COC(=O)C1=C(c2ccc(-c3ccccc3)c(F)c2)C[C@@H]2CC[C@H]1N2C(=O)NCCc1ccccc1 the results were FBA Mtb inh -3, FadD28 binding -3, BioA inh-1 -1 and GDH-TPI counter -2.
For COc1ccc(-c2cc(NC=O)c3ncc(-c4cccc(C(=O)N(C)C)c4)n3c2)cn1 the results were FBA Mtb inh 3, FadD28 binding -2, BioA inh-1 42*, GDH-TPI counter 14, BioA inh-2 -5, HepG2 tox 2 -10 and NIH3T3 tox 5 -4.
COc1ccc(Cc2c(-c3ccc(OC)c(OC)c3)nc3c(C)cc(Br)cn23)c(C)c1 was read as FBA Mtb inh -3, FadD28 binding -4, BioA inh-1 69*, BioA inh-2 -8, HepG2 tox 2 -7 and NIH3T3 tox 5 -2.
COCC(=O)N1CC[C@@H]2[C@@H](CO)N(C)c3ccc(-c4ccc(F)cc4)cc3[C@@H]21 was read as BioA inh-1 61*, BioA inh-2 -6, HepG2 tox 2 inactive and NIH3T3 tox 5 1.
Screening C[C@@H]1CN([C@H](C)CO)C(=O)c2cc(NC(=O)NC3CCCCC3)ccc2O[C@@H](C)CCCCO[C@@H]1CN(C)S(=O)(=O)c1ccc(F)cc1 returned BioA inh-1 1.
CC(=O)Nc1ccc2c(c1)C(=O)N(C)[C@@H]1CC[C@H](CC(=O)NCC3CCCCC3)O[C@H]1CO2 was read as BioA inh-1 -1.
Screening CCc1nn(CC(=O)N2CCN(Cc3ccc4c(c3)OCO4)CC2)c(=O)c2cc3occc3n12 returned SARS 3CLpro inh 2, FBA Mtb inh 2, FadD28 binding 0, BioA inh-1 57*, GDH-TPI counter 9, BioA inh-2 22, HepG2 tox 2 10 and NIH3T3 tox 5 -8.
